Measured values from PubChem BioAssay.

Target: Streptavidin (Streptomyces avidinii) (UniProt P22629)
Experiment: compounds binding control protein streptavidin – biophysical, small-molecule microarray, 635/667 nm fluorescence, artefact control for SMM compound annotation, primary screen (AID 1147);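 further: signal reflects streptavidin binding to arrayed compounds as a control protein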
Settings: higher = more signal

Chain of Streptavidin (Streptomyces avidinii) (P22629 whole entry, looked up): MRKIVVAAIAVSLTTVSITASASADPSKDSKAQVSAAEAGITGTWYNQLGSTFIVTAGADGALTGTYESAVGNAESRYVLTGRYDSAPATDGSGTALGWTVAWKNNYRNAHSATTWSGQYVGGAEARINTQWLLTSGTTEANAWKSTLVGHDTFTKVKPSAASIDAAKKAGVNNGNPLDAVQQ

SMILES | composite z-score
CN1C(=O)C2C=CC(C(O)c3ccccc3)N(N3CCCCC3)C2C1=O (stereo unspecified) | 0.479
C=C(C(=O)CC[C@H](OC(C)=O)c1ccccc1OCCO)C(C)C | -0.455
C=C(CCCC)C(=O)CC[C@@H](OC(C)=O)c1ccc(CO)o1 | -0.918
CC(C)(C)OC(=O)CC[C@]1(C(=O)NCCN2CCOCC2)COC(c2ccc(OCCCO)cc2)=N1 | 0.344
C=CCOC(=O)[C@H]1[C@@H]2C(=O)O[C@@H](c3ccccc3)[C@@H](c3ccccc3)N2[C@@H](c2ccc(OCCOC(=O)[C@H]3C[C@H]4C(=O)N[C@@H](CCCCN(C)C)C(=O)N4[C@H]3c3cccc(OCCO)c3)cc2)[C@]12C(=O)Nc1ccc(I)cc12 | 0.457
[N-]=[N+]=Nc1ccccc1C[C@]1(C(=O)NCc2ccccc2)N=C(c2ccc(OCCCO)cc2)O[C@H]1c1ccccc1N=[N+]=[N-] | 1.73
CCOC(=O)C1=CC[C@@H](c2ccccc2)N(S(=O)(=O)c2ccc(C)cc2)[C@H]1c1ccc(CC)cc1 | 1.13
COCC(=C=CC[C@H](O)c1ccccc1OCCO)CCO | -0.193
COc1ccc(C(=O)Nc2ccc(CN3C(=O)[C@]4(O[C@H](CC(=O)N5CCC[C@H]5CO)[C@@H]([Si](C)(C)c5ccc(OC)cc5)[C@@H]4C)c4ccccc43)cc2)cc1 | 0.111
C=C(C)[C@@H]1CC=C(C(O)C2C=CC3C(=O)NC(=O)C3N2Nc2ccc(Cl)cc2Cl)CC1 (stereo partly specified) | 1.39
O=C1O[C@@H](c2ccccc2)[C@@H](c2ccccc2)N2[C@@H](c3ccc(OCCO)cc3)[C@]3(C(=O)Nc4ccc(C#CCCO)cc43)[C@@H](C(=O)NC[C@H](O)c3ccccc3)[C@H]12 | 0.477
